LGR2 inh – Drosophila LGR2 receptor signaling inhibition | AID 720647 | HEK293 LGR2, CRE-luciferase, bursicon-stimulated, 4 h | 380,000 compounds, 0.35% hits | inhibition, % at 9.99 µM;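 active = drop in luminescence signal, shown as inhibition above about 50% in the replicate tests, limit read from the data, passing the limit was not always enough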;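 also: agonist challenge used bursicon conditioned medium at about half maximal strength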
TWEAK Fn14 block – blocks TWEAK-Fn14 interaction in a reporter cell assay; TWEAK-stimulated Fn14 reporter cells, luciferase luminescence, 8 h; inhibition, % at 10 µM; 360,000 compounds, 2% hits; in the data active = inhibition above about 50%
EWS-Fli block – blocks EWS/Fli oncoprotein-driven transcription. A673 NR0B1-luciferase reporter, viability-normalised. inhibition, % at 12.6 µM. AID 651661. 350,000 compounds, 0.67% hits;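 active = mean inhibition of at least 50% after viability correction, with every replicate also passing that limit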;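 also: firefly luciferase signal divided by Alamar Blue viability fluorescence both relative to DMSO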
PAX8 reporter – inhibitors of PAX8 transcriptional activity in RMG-I cells; RMG-I TPO-luciferase reporter, SteadyGlo, 24 h; inhibition, % at 12.6 µM; 360,000 compounds, 1.2% hits; AID 652154;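 active = mean replicate inhibition at least 60% with every replicate also reaching 60%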;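 also: luciferase light reporting Pax8 driven TPO promoter activity; plate controls were median of neutral control wells for no effect and mitoxantrone controls for full effect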
TROY signal inh – inhibitors of TROY-dependent NF-kB signaling | Q293 LMP1-TROYcd NF-kB luciferase reporter, 4 h | inhibition, % at 10 µM | 360,000 compounds, 0.98% hits;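 active = compounds whose plate-normalised and pattern-corrected inhibition of the luciferase reporter signal at the single screening dose is 50% or more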
* = called active by the depositor; x = no result shown. An excerpt weighted towards active compounds, which were near 2.8% of everything screened.

SMILES	LGR2 inh	TWEAK Fn14 block	EWS-Fli block	PAX8 reporter	TROY signal inh
C[C@@]12C(=O)Nc3ccccc3C(=O)N1[C@H]1c3cc(Br)ccc3OC[C@@H]1[C@@H]2c1ccccc1	8	24	56*	20	28
CCCN1C[C@@H](C)[C@@H](OC)CN(C)C(=O)c2cc(NC(=O)c3cnccn3)ccc2OC[C@H]1C	-3	x	-6	x	x
Cc1cccc(S(=O)(=O)N2CCCCN3[C@H](CO)[C@H](c4ccc(C#C[C@H](C)O)cc4)[C@H]3C2)c1	4	x	18	86*	x
Cc1ccc(Cc2c(C3CCCCC3)nc3c(C)cc(Br)cn23)cc1	-29	57*	4	34	-19
CO[C@@H]1CN(C)C(=O)c2ccc(NC(=O)C3CCC3)cc2OC[C@@H](C)N(C(=O)CN(C)C)C[C@@H]1C	-10	x	-7	-9	x
O=C(/C=C/Nc1ccccc1O)c1ccco1	11	-16	-22	-56	-21
CC(NC(=O)CSc1nc2ccc(N)cc2s1)c1ccccc1 (stereo unspecified)	x	21	10	20	52*
COc1ccc(S(=O)(=O)Nc2ccc3c(c2)C(=O)N([C@H](C)CO)C[C@@H](C)[C@H](CN(C)S(=O)(=O)c2ccc(F)cc2)OCCCC[C@H](C)O3)cc1	5	x	13	79*	x
CC1(C(=O)NCc2ccco2)Cc2c(-c3ccccc3)ccnc2O1 (stereo unspecified)	2	10	59*	10	21
Cc1ccc(-n2ncc(N(C)C)c(Cl)c2=O)cc1	x	55*	x	x	22
CCS(=O)(=O)N[C@@H]1CC[C@H](CC(=O)NC2Cc3ccccc3C2)O[C@H]1CO	8	x	-7	-2	x
CC1CCCC(NC(=O)COC(=O)c2c[nH]c(=O)[nH]c2=O)C1C (stereo unspecified)	x	55*	x	x	x
C[C@H]1CN([C@@H](C)CO)C(=O)Cc2cc(NC(=O)NC3CCCCC3)ccc2O[C@H]1CN(C)C(=O)Nc1ccc(C(F)(F)F)cc1	-10	x	1	-9	x
CC(=O)C(=Cc1cccc(C#N)c1)C(=O)c1ccccc1	47	77*	8	-3	-12
COc1cccc(S(=O)(=O)N(C)C[C@@H]2Oc3ncc(C#CC(C)C)cc3C(=O)N([C@@H](C)CO)C[C@@H]2C)c1	12	x	6	-10	x
O=C(C[C@H]1C[C@H]2c3cc(NC(=O)NC4CCCC4)ccc3O[C@H]2[C@H](CO)O1)NCc1ccc(Oc2ccccc2)cc1	-1	x	-6	-8	x
CCN1c2cccc3cccc(c23)S1(=O)=O	20	-13	x	x	-11
C=CCn1c(COc2ccc(Cl)cc2)nnc1SCC(=O)Nc1ccc(S(N)(=O)=O)cc1	35	-4	-7	64*	-8
O=C(C[C@H]1CC[C@@H]2[C@H](COC[C@H](O)CN2CCc2ccccc2)O1)NCc1ccc(F)cc1	-8	x	3	-8	x
O=C1c2ccccc2NC(c2cnc3ccccc3n2)N1O (stereo unspecified)	x	74*	x	x	26
Cc1ccc(/C=N/NC(=O)Cn2nnc(N)n2)cc1	-35	12	-7	-23	13
COc1ccc(-c2c[n+]3c(n2-c2ccccc2)CCCCC3)cc1	8	18	17	56	21
CCc1ccc(-c2nc(CSCC(=O)NCCCN3CCCC3=O)c(C)o2)cc1	x	84*	x	-15	21
Cc1ccc(S(=O)(=O)Nc2ccc3c(c2)C(=O)N([C@H](C)CO)C[C@@H](C)[C@H](CN(C)C(=O)C2CCCCC2)OCCCC[C@H](C)O3)cc1	5	x	13	75*	x
CCOC(=O)c1cccc(NC(=O)c2ccc(NC(=O)c3ccco3)cc2)c1	-7	-20	x	-1	4
SMILES	LGR2 inh	TWEAK Fn14 block	EWS-Fli block	PAX8 reporter	TROY signal inh
c1cc(-c2cnc3cccnn23)c2cccnc2c1	x	61*	3	-18	36
COc1ccc(C(=O)O/N=C(\N)c2ccccn2)cc1	103*	103*	44	121*	84*
CCOc1c(Cl)cc(/C=N/NC(N)=S)cc1OC	-29	52*	-2	-2	13
NNc1nc2cc3c(cc2s1)OCCO3	5	53*	-60	-44	30
Cc1cccc(C(=O)N[C@H](C(=O)Nc2nc(C)cs2)C(C)C)c1	2	13	2	3	8
CCCNC(=O)N[C@@H]1CC[C@@H](CCn2cc(C3CCCC3)nn2)O[C@H]1CO	3	x	-2	-2	x
C[C@@H]1CN([C@@H](C)CO)C(=O)c2cccc(N(C)C)c2O[C@@H]1CN(C)Cc1ccc(Oc2ccccc2)cc1	-26	x	-2	12	x
COc1ccccc1CNc1nc(NCc2ccccc2OC)c2sccc2n1	31	42	3	3	57*
COc1ccc(C(CCNCc2ccc(OC(C)C)cc2)c2ccccc2OC)cc1 (stereo unspecified)	0	-17	58*	15	9
COCCN(C(=O)CNC(=O)c1ccco1)C(C(=O)NC1CCCC1)c1cccc(OC)c1 (stereo unspecified)	-13	-2	6	12	-7
C[C@H]1CN([C@@H](C)CO)C(=O)c2cccc(NC(=O)C3CCOCC3)c2O[C@@H]1CN(C)Cc1ccc(Oc2ccccc2)cc1	0	x	0	7	x
CC(C)(C)c1ccc(C(=O)c2c[nH]c(C(=O)O)c2)cc1	-69	50*	-107	-71	14
Cc1ccccc1OCc1nnc(SCC(=O)Nc2ccc3c(c2)oc2ccccc23)n1C	x	-49	x	x	-15
OCCN(CCO)c1cc2c3ccccc3ccc2c2ccccc12	85*	99*	-13	9	51*
CC1=CC(=C2C(=O)c3ccccc3C2=O)C=C(C)N1C	-12	10	x	x	-21
COC(=O)C[C@H]1C[C@@H]2c3cc(NC(=O)Nc4ccccc4)ccc3O[C@@H]2[C@H](CO)O1	-2	x	-6	-18	x
CCC(CC)COC(=O)C1=C(C)NC(=O)NC1c1ccccc1Br (stereo unspecified)	-1	81*	1	-34	8
O=C(c1ccc(CS(=O)c2ccccc2Cl)o1)N1CCN(c2ccccc2)CC1 (stereo unspecified)	-6	-6	56*	12	-10
Clc1ccccc1OCc1nnc(-c2ccccc2Br)o1	x	-14	x	x	-38
